Source: PubChem BioAssay (EPA / NIEHS)
Values joined by “and” are separate entries in the source; they are usually repeats but may differ in a detail not shown here. Identical values can stand only once. Where a structure was tested more than once in an assay, its records may differ in their call. Active and inactive are the calls of the source. The calls were made as follows: active = hit-call score of the fitted dose curve at least 0.9, where 1 is the maximum; inactive = score below 0.9.

Test: ATG_AP_1_CIS: Attagene CIS-FACTORIAL HepG2 Assay for human Activator Protein 1 (AP-1) (AID 2282931)
Settings: HepG2 Attagene cis-factorial AP-1 reporter mRNA; actives raise or lower the signal
Summary of the method: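 After 24 h incubation with test chemical, RNA from transfected HepG2 cells was reverse-transcribed, amplified, fluorescently labelled and digested before capillary electrophoresis. Reporters were driven by cis-regulatory promoters; activity fitted bidirectionally versus DMSO.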
For `C[C@]12CCC(=O)C=C1CC[C@@H]1[C@@H]2CC[C@]2(C)C(=O)CC[C@@H]12`, the outcome was “inactive”.
With `O=S(=O)(O)C(F)(F)C(F)(F)C(F)(F)C(F)(F)C(F)(F)C(F)(F)F` the AC50 was 117 µM (active) and the outcome was “inactive”.
For `CCOP(=S)(OCC)SCSC(C)(C)C`, the outcome was “inactive”.
With `O=C(NC(=O)c1cc(F)c(F)cc1Cl)Nc1cc(F)ccc1N1CCC(C(=O)O)CC1` the outcome was “inactive”.
For `CC(c1ccc(O)cc1)(c1ccc(O)cc1)c1ccc(O)cc1`, the AC50 was 17.9 µM (active).
With `ClC1=C(Cl)[C@]2(Cl)[C@@H]3[C@@H](Cl)[C@H]4O[C@H]4[C@@H]3C1(Cl)C2(Cl)Cl` the AC50 was 35.9 µM (active).
For `Cc1ccccc1[N+](=O)[O-]`, the outcome was “inactive”.
For `ClC1=C(Cl)[C@]2(Cl)[C@@H]3[C@H]4C[C@H]([C@@H]5O[C@H]45)[C@@H]3[C@@]1(Cl)C2(Cl)Cl`, the outcome was “inactive”.
With `O=S(=O)(O)C(F)(F)C(F)(F)C(F)(F)C(F)(F)F` the outcome was “inactive”.
In the case of `CC#Cc1cc(C)nc(Nc2ccccc2)n1`, the outcome was “inactive”.
With `O=C(O)C(F)(F)C(F)(F)C(F)(F)C(F)(F)C(F)(F)C(F)(F)C(F)(F)C(F)(F)F` the AC50 was 50.5 µM (active) and 274 µM (active) and 16.7 µM (active).
For `CCCCCCCCCC[N+](C)(C)CCCCCCCCCC`, the AC50 was 192 µM (active).
With `CCC(=O)O[C@H]1CC[C@H]2[C@@H]3CCC4=CC(=O)CC[C@]4(C)[C@H]3CC[C@]12C` the outcome was “inactive”.
For `COc1ccc(O)c(C(C)(C)C)c1`, the AC50 was 55.5 µM (active).
With `CC1=C2C[C@H]3[C@@H](CC=C4C[C@@H](O)CC[C@@]43C)[C@@H]2CC[C@]12O[C@@H]1C[C@H](C)CN[C@H]1[C@H]2C` the outcome was “inactive”.
For `O=C(N[C@H]1CN2CCC1CC2)c1cc2ccoc2cn1`, the outcome was “inactive”.
In the case of `CCCN(CCC)N=O`, the outcome was “inactive”.
In the case of `CC(C)(c1ccccc1)c1ccc(O)cc1`, the AC50 was 45.8 µM (active) [middle of 4 runs].
In the case of `Cc1cc2c3c(c1)C(c1ccccc1)=N[C@@H](NC(=O)c1ccncc1)C(=O)N3CC2`, the outcome was “inactive”.
For `CCCCCCOC(=O)c1ccccc1C(=O)OCCCCCC`, the AC50 was 45.3 µM (active).
In the case of `N#Cc1ccc(N(CC(N)=O)CC(F)(F)F)cc1C(F)(F)F`, the outcome was “inactive”.
With `Clc1ccc(Cl)cc1` the outcome was “inactive”.
With `Clc1ccc(C(c2ccccc2Cl)C(Cl)(Cl)Cl)cc1` (stereo not given) the AC50 was 40.4 µM (active) [middle of 4 runs].
With `c1cc2ccc3cccc4ccc(c1)c2c34` the outcome was “inactive”.

Test: ATG_AP_2_CIS: Attagene CIS-FACTORIAL HepG2 Assay for human Activator Protein 2 (AP-2) (AID 2282932)
Settings: HepG2 AP-2 cis-reporter, Attagene transcription factor profiling; actives raise or lower the signal
Summary of the method: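 Step one: transient transfection of HepG2 with reporter transcription units. Step two: 24 h chemical exposure. Step three: RNA extraction, RT-PCR, labelled fragment analysis by capillary electrophoresis; DMSO serves as baseline.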
For `C[C@]12CCC(=O)C=C1CC[C@@H]1[C@@H]2CC[C@]2(C)C(=O)CC[C@@H]12`, the AC50 was 45.1 µM (active) and the outcome was “inactive”.
In the case of `O=S(=O)(O)C(F)(F)C(F)(F)C(F)(F)C(F)(F)C(F)(F)C(F)(F)F`, the outcome was “inactive”.
In the case of `CCOP(=S)(OCC)SCSC(C)(C)C`, the outcome was “inactive”.
In the case of `O=C(NC(=O)c1cc(F)c(F)cc1Cl)Nc1cc(F)ccc1N1CCC(C(=O)O)CC1`, the outcome was “inactive”.
With `CC(c1ccc(O)cc1)(c1ccc(O)cc1)c1ccc(O)cc1` the AC50 was 18.1 µM (active).
In the case of `ClC1=C(Cl)[C@]2(Cl)[C@@H]3[C@@H](Cl)[C@H]4O[C@H]4[C@@H]3C1(Cl)C2(Cl)Cl`, the outcome was “inactive”.
In the case of `Cc1ccccc1[N+](=O)[O-]`, the outcome was “inactive”.
For `ClC1=C(Cl)[C@]2(Cl)[C@@H]3[C@H]4C[C@H]([C@@H]5O[C@H]45)[C@@H]3[C@@]1(Cl)C2(Cl)Cl`, the outcome was “inactive”.
In the case of `Oc1c(Cl)c(Cl)c(Cl)c(Cl)c1Cl`, the AC50 was 26.1 µM (active) and the outcome was “inactive”.
In the case of `CCCCCCCCCc1ccc(O)cc1`, the AC50 was 169 µM (active) and the outcome was “inactive”.
For `O=S(=O)(O)C(F)(F)C(F)(F)C(F)(F)C(F)(F)F`, the outcome was “inactive”.
With `Cc1cc(-c2ccc(N)c(C)c2)ccc1N` the outcome was “inactive”.
For `CC#Cc1cc(C)nc(Nc2ccccc2)n1`, the outcome was “inactive”.
In the case of `O=C(O)C(F)(F)C(F)(F)C(F)(F)C(F)(F)C(F)(F)C(F)(F)C(F)(F)C(F)(F)F`, the outcome was “inactive”.
In the case of `O=C(O)C(F)(F)C(F)(F)C(F)(F)C(F)(F)C(F)(F)C(F)(F)C(F)(F)C(F)(F)C(F)(F)F`, the AC50 was 46.5 µM (active) and the outcome was “inactive”.
With `CCCCCCCCCC[N+](C)(C)CCCCCCCCCC` the AC50 was 100 µM (active).
With `CCC(=O)O[C@H]1CC[C@H]2[C@@H]3CCC4=CC(=O)CC[C@]4(C)[C@H]3CC[C@]12C` the outcome was “inactive”.
With `COc1ccc(O)c(C(C)(C)C)c1` the outcome was “inactive”.
In the case of `CC1=C2C[C@H]3[C@@H](CC=C4C[C@@H](O)CC[C@@]43C)[C@@H]2CC[C@]12O[C@@H]1C[C@H](C)CN[C@H]1[C@H]2C`, the outcome was “inactive”.
With `O=C(N[C@H]1CN2CCC1CC2)c1cc2ccoc2cn1` the outcome was “inactive”.
For `NS(=O)(=O)C(F)(F)C(F)(F)C(F)(F)C(F)(F)C(F)(F)C(F)(F)C(F)(F)C(F)(F)F`, the outcome was “inactive”.
In the case of `Oc1ccc(C(c2ccc(O)cc2)(C(F)(F)F)C(F)(F)F)cc1`, the outcome was “inactive”.
With `ClC(Cl)=C(c1ccc(Cl)cc1)c1ccc(Cl)cc1` the AC50 was 135 µM (active) and the outcome was “inactive”.
For `C[C@]12CCC(=O)C=C1CC[C@@H]1[C@@H]2CC[C@@]2(C)[C@H]1CC[C@]2(C)O`, the AC50 was 33.9 µM (active) and the outcome was “inactive”.
In the case of `CCCN(CCC)N=O`, the outcome was “inactive”.
With `CC(C)(c1ccccc1)c1ccc(O)cc1` the AC50 was 33.4 µM (active) and the outcome was “inactive”.
In the case of `Cc1cc2c3c(c1)C(c1ccccc1)=N[C@@H](NC(=O)c1ccncc1)C(=O)N3CC2`, the outcome was “inactive”.
For `CC(C)(O)C(=O)Nc1ccc([N+](=O)[O-])c(C(F)(F)F)c1`, the outcome was “inactive”.
With `CCCCCCOC(=O)c1ccccc1C(=O)OCCCCCC` the outcome was “inactive”.
With `N#Cc1ccc(N(CC(N)=O)CC(F)(F)F)cc1C(F)(F)F` the outcome was “inactive”.
For `Clc1ccc(Cl)cc1`, the outcome was “inactive”.
With `Clc1ccc(C(c2ccccc2Cl)C(Cl)(Cl)Cl)cc1` (stereo not given) the outcome was “inactive”.
With `c1cc2ccc3cccc4ccc(c1)c2c34` the outcome was “inactive”.
